Measurements as given in PubChem BioAssay (NCI).
The panel holds about 83,000 compounds, 20% with a hit somewhere; the sample as a whole holds those more often.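 Step 1: grow cells in 96-well plates. Step 2: add test compound at a single concentration. Step 3: incubate 48 h. Step 4: record percent growth.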 The source made the active and inactive calls. The calls were made as follows: active = growth percent below 10; inactive = the rest.

These molecules were tested on NCI/ADR-RES ovarian (assay: NCI-60 one-dose screen, 48 h (100 = growth as untreated, 0 = no growth, -100 = all killed)). Conditions: 10 µM unless noted.

Row | Compound | growth
1 | CCOC(=O)C(=O)CC(=O)N1C(=S)NC(=O)C1CC(C)C (stereo not drawn) | 95.3% (inactive)
2 | COC(=O)C(Cc1ccccc1)Nc1nc(NC(Cc2ccccc2)C(=O)OC)nc(N2CCOCC2)n1 (stereo not drawn) | 111% (inactive)
3 | COc1c(N2CC3CCCNC3C2)c(F)cc2c(=O)c(C(=O)N/N=C/c3ccc(F)cc3)cn(C3CC3)c12 (stereo not drawn) | 89.4% (inactive)
4 | CC(=O)C1=C(C)NC(NNC(N)=S)=NC1c1ccccc1 (stereo not drawn) | 108% (inactive)
5 | Cn1cc(-c2nnc(N)nc2-c2c[nH]c3ccc(F)cc23)c2cc(F)ccc21 | 86.7% (inactive)
6 | Oc1[nH]c2ccccc2c1Nn1c(N=N/C=c2/ccc3c(c2)C=NN=3)n[nH]c1=S | 112% (inactive)
7 | Cc1ccc2c(c1)C13C(=C2Br)CCCN1C(=O)c1ccccc13 (stereo not drawn) | 88.4% (inactive)
8 | CCO/C=N/C1=C(C#N)C(c2ccc(Cl)cc2)c2sc3c(CC)cccc3c2O1 (stereo not drawn) | 14.9% (inactive)
9 | C=C(C=O)[C@@H]1CC[C@]2(COC(C)=O)CC[C@]3(C)C(CC[C@@H]4[C@@]5(C)CC[C@H](OC(C)=O)C(C)(C)[C@@H]5CC[C@]43C)[C@@H]12 (stereo partly drawn) | 1.48% (active)
10 | O=C(O)c1ccc(-n2cc(CNc3cc(F)c(F)c(F)c3)c(-c3ccc(F)cc3)n2)cc1 | 97.8% (inactive)
11 | COc1cc2nc(Cl)nc(Nc3cccc(C4=Nc5c(N)nc(N)nc5NC(c5ccc(Cl)cc5)C4)c3)c2cc1OC (stereo not drawn) | 80.1% (inactive)
12 | CNC(=O)c1cc(N2CCc3cc(NC(=O)Nc4ccc(Cl)c(C(F)(F)F)c4)ccc32)ccn1 | 55% (inactive)
13 | N=c1c2cc(-c3ccccc3)oc2ncn1/N=C/c1ccc(Br)cc1 | 22.3% (inactive)
